# Records with an inconclusive call do not appear. Entries that show only a call come without a potency. Values without a mark were called inactive. Calls of active or inactive are those of the source. Unless noted, calls follow the shape of the dose curve; as a rule, active = well fitted curve in the direction sought with a large enough effect in the repeat runs; inconclusive = weak or mixed curves; inactive = no such curve, though single readings can be large; an effect the other way counts as inactive or inconclusive.
# Tests used:
# [1] = qHTS assay to identify small molecule antagonists of the estrogen related receptor (ERR) signaling pathway from Tox21 library - cell viability counter screen (AID 1224834); also: nearly all actives have a fitted effect of over 30% in size; also: potency is read from the fitted curve at half-maximal effect
# In short: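 In this quantitative HTS format, ERR cells receive compounds in DMSO and are incubated for 17.5 h at 37 C. Live-cell protease activity is then detected with CellTiter-Fluor.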
# [2] = target: Luciferin 4-monooxygenase (Photinus pyralis) (UniProt P08659); assay: qHTS assay to identify small molecule inhibitors of firefly luciferase (AID 1224835); also: nearly all actives have a fitted effect of over 25% in size; also: potency is read from the fitted curve at half-maximal effect; as to activity change, negative = inhibition: series mostly up to about 120 µM
# Luciferin 4-monooxygenase (Photinus pyralis), sequence (P08659 whole entry, looked up): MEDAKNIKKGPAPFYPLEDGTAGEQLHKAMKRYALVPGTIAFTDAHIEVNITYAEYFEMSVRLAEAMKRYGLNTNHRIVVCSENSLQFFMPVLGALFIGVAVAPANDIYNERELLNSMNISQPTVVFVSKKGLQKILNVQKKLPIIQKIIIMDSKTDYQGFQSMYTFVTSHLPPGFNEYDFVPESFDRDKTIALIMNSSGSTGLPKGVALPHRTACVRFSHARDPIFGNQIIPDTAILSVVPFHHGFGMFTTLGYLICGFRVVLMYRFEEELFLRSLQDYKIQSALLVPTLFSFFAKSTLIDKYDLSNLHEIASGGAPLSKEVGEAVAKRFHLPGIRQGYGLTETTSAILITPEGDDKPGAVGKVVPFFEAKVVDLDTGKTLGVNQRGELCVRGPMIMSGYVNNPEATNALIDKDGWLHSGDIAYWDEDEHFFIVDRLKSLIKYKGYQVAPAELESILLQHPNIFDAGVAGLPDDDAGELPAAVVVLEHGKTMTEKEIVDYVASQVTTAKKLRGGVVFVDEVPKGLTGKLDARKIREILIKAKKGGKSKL
# In short: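 Biochemical qHTS: compounds run as interplate titrations against purified firefly enzyme, with D-luciferin and ATP each at its KM concentration. Light output recorded by CCD imaging.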
# [3] = qHTS assay to identify small molecule agonists of the constitutive androstane receptor (CAR) signaling pathway - cell viability counter screen (AID 1224836); also: nearly all actives have a fitted effect of over 45% in size; also: potency is read from the fitted curve at half-maximal effect; as to viability change, negative = cytotoxic: series mostly up to about 92 µM
# In short: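 Cell viability multiplexed with the CAR agonist screen: CellTiter-Fluor fluorescence after 23 hr at 37 C. HepG2-CYP2B6-hCAR cells got compounds at 15 concentrations with PK11195 at 0.75 uM final.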
# [4] = qHTS assay to identify small molecule antagonists of the constitutive androstane receptor (CAR) signaling pathway - cell viability counter screen (AID 1224837); also: nearly all actives have a fitted effect of over 45% in size; also: potency is read from the fitted curve at half-maximal effect; as to activity change, negative = cytotoxicity: series mostly up to about 92 µM
# In short: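 In quantitative HTS format, compounds at 15 concentrations were applied to HepG2 cells double-transfected with hCAR and CYP2B6-2.2kb under 50 nM CITCO stimulation; live-cell protease activity was read after 23 hr via CellTiter-Fluor.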
# [5] = qHTS assay to identify small molecule antagonists of the estrogen related receptor signaling pathway with the pleiotropic PPARgamma coactivator (PGC) from Tox21 10K library - cell viability counter screen (AID 1224840; active = well fitted cell-killing curve with a large enough effect in the repeat runs, not every such curve was filed as active; also: nearly all actives have a fitted effect of over 40% in size; also: potency is read from the fitted curve at half-maximal effect)
# In short: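 Viability counter screen, PGC/ERR cells: 17.5 h compound exposure at 37 C, CellTiter-Fluor fluorescence endpoint.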
# [6] = target: Nuclear receptor subfamily 1 group I member 3 (Homo sapiens) (UniProt Q14994); assay: qHTS assay to identify small molecule antagonists of the constitutive androstane receptor (CAR) signaling pathway (AID 1224838); also: nearly all actives have a fitted effect of over 40% in size
# Nuclear receptor subfamily 1 group I member 3 (Homo sapiens), sequence (Q14994 whole entry, looked up): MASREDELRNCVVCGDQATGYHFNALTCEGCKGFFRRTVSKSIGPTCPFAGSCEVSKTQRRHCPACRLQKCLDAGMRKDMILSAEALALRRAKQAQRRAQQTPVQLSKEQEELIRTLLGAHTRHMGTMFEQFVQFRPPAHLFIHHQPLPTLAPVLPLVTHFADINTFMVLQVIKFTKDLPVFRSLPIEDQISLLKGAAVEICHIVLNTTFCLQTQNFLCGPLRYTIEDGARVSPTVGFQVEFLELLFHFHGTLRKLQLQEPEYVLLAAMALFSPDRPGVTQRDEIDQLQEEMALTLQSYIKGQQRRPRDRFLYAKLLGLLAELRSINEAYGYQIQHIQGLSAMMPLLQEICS
# In short: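 CITCO-stimulated (50 nM final) HepG2 cells stably transfected with hCAR and CYP2B6-2.2kb luciferase were exposed to compounds at 15 concentrations for 24 h at 37 C/5% CO2. A luciferase reagent was added and luminescence recorded after 30 min.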
# [7] = target: Nuclear receptor subfamily 1 group I member 3 (Homo sapiens) (UniProt Q14994); assay: qHTS assay to identify small molecule agonists of the constitutive androstane receptor (CAR) signaling pathway (AID 1224839); also: nearly all actives have a fitted effect of over 15% in size; also: potency is read from the fitted curve at half-maximal effect;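 as to activation: HepG2 cells stably carrying human CAR and a CYP2B6 luciferase reporter; series mostly up to about 92 µM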
# In short: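 Luminescent ONE-Glo read-out after 24 hr, 37 C exposure of double-stable HepG2-CYP2B6-hCAR reporter cells to a 15-point compound series, in the presence of 0.75 uM PK11195 (final).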
# [8] = target: Thyrotropin receptor (Homo sapiens) (UniProt P16473); assay: qHTS assay to identify small molecule agonists of the thyroid stimulating hormone receptor (TSHR) signaling pathway (AID 1224843; calls by dose curve; also: nearly all actives have a fitted effect of over 45% in size; also: potency is read from the fitted curve at half-maximal effect)
# Thyrotropin receptor (Homo sapiens), sequence (P16473 whole entry, looked up): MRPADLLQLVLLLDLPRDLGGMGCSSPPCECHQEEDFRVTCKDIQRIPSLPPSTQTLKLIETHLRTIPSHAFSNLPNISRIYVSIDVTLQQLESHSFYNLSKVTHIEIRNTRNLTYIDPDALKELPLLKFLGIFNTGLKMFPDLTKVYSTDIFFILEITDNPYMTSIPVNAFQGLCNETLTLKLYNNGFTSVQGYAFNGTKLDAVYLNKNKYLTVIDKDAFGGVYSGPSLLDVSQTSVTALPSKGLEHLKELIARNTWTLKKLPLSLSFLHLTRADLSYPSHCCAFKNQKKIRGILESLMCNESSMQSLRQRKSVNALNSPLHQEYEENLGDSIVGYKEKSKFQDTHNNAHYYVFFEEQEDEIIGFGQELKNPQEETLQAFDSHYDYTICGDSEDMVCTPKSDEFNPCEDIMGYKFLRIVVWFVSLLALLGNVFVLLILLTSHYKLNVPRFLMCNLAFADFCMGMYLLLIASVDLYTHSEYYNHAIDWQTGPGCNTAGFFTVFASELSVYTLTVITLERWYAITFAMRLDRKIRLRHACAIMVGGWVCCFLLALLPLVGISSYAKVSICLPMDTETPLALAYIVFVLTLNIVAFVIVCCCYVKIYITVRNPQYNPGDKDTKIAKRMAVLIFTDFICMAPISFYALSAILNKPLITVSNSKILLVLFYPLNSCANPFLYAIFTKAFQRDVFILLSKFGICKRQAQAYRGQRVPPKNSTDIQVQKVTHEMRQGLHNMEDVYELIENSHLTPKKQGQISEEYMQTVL
# In short: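 HEK293/TSHR, 800 cells/well; cpd 30 min RT; add cAMP-d2 + anti-cAMP-cryptate, 1 h RT; fluorescence read on plate reader. 15-pt titration, n=3.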
# [9] = qHTS assay to identify small molecule antagonists of the estrogen related receptor signaling pathway with the pleiotropic PPARgamma coactivator (PGC) from Tox21 10K library (AID 1224841; call rule not given here; also: actives are mostly falling curves and most rising ones were filed inactive; nearly all actives have a fitted effect of over 50% in size; also: potency is read from the fitted curve at half-maximal effect)
# In short: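 In the PGC/ERR line, DMSO solutions of test chemicals are pin-delivered to 2,000 cells/well six hours after dispensing. Following eighteen hours' incubation, One-Glo reagent is added and luminescence recorded.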
# [10] = qHTS assay to identify small molecule agonists of the estrogen related receptor signaling pathway with the pleiotropic PPARgamma coactivator (PGC) from Tox21 10K library (AID 1224842); also: nearly all actives have a fitted effect of over 15% in size
# In short: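 PGC/ERR reporter cell line, 2,000 cells per well, incubated 6 h at 37 C before 23 nL compound in DMSO was added. After 18 h at 37 C, One-Glo luminescence read following 30 min at room temperature.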
structure (smiles),measurement,setting,value
C[N+]1(C)[C@@H]2CC[C@H]1CC(OC(=O)C(CO)c1ccccc1)C2 (some centres not stated),Potency,[1],inactive
same,Potency,[2],inactive
same,Potency,[3],inactive
same,Potency,[4],inactive
same,Potency,[5],inactive
CCn1cc[n+](C)c1 (tested in a mixture with another compound),Potency,[1],inactive
same,Potency,[2],inactive
same,Potency,[3],inactive
same,Potency,[4],inactive
same,Potency,[5],inactive
CC1(C)[C@H](/C=C2\CCSC2=O)[C@@H]1C(=O)OCc1coc(Cc2ccccc2)c1,Potency,[1],inactive
same,Potency,[2],inactive
same,Potency,[3],inactive
same,Potency,[4],inactive
same,Potency,[6],inactive
same,Potency,[5],inactive
N#CSCc1ccccc1,Potency,[1],inactive
same,Potency,[2],inactive
same,Potency,[3],inactive
same,Potency,[4],inactive
same,Potency,[7],inactive
same,Potency,[8],inactive
CCOP(=O)(Sc1ccccc1)Sc1ccccc1,Potency,[1],inactive
same,Potency,[2],inactive
same,Potency,[3],inactive
same,Potency,[4],inactive
same,Potency,[7],21.7 µM (active)
same,Potency,[5],inactive
CNC(=O)Oc1cc(C)cc(C(C)C)c1,Potency,[1],inactive
same,Potency,[2],inactive
same,Potency,[3],inactive
same,Potency,[4],inactive
same,Potency,[6],inactive
same,Potency,[5],inactive
same,Potency,[9],inactive
same,Potency,[10],inactive
COc1c2c(cc3c1OCO3)CCN(C)C2,Potency,[1],inactive
same,Potency,[2],inactive
same,Potency,[3],inactive
same,Potency,[4],inactive
same,Potency,[5],inactive
Clc1ccc(C(Cl)(Cl)Cl)cc1Cl,Potency,[1],inactive
same,Potency,[2],inactive
same,Potency,[3],inactive
same,Potency,[4],inactive
same,Potency,[5],inactive
Clc1c(Cl)c(Cl)c(Cl)c(Cl)c1Cl,"viability change, negative = cytotoxic",[1],3.08% [at 8.39 µM]
same,"activity change, negative = inhibition",[2],2.81% [at 10.5 µM]
same,"viability change, negative = cytotoxic",[3],-2.28% [at 8.39 µM]
same,"activity change, negative = cytotoxicity",[4],2.2% [at 8.39 µM]
same,activation,[7],-1% [at 8.39 µM]
same,"viability change, negative = cytotoxic",[5],8.1% [at 8.39 µM]
same,activation,[8],-17.5% [at 8.39 µM]
OCC(Br)CBr (configuration not stated),Potency,[1],inactive
same,Potency,[2],inactive
same,Potency,[3],inactive
same,Potency,[4],inactive
same,Potency,[6],inactive
same,Potency,[7],inactive
same,Potency,[5],inactive
same,Potency,[8],inactive
CCOP(=S)(OCC)SC(CCl)N1C(=O)c2ccccc2C1=O (configuration not stated),Potency,[1],inactive
same,Potency,[2],inactive
same,Potency,[3],inactive
same,Potency,[4],inactive
same,Potency,[6],inactive
same,Potency,[5],inactive
same,Potency,[9],inactive
same,Potency,[10],inactive
CC(C)C(Br)C(=O)NC(N)=O (configuration not stated),Potency,[1],inactive
same,Potency,[2],inactive
same,Potency,[3],inactive
same,Potency,[4],inactive
same,Potency,[7],inactive
same,Potency,[5],inactive
same,Potency,[8],inactive
C#CCO,Potency,[1],inactive
same,Potency,[2],inactive
same,Potency,[3],inactive
same,Potency,[4],inactive
same,Potency,[6],inactive
same,Potency,[7],inactive
same,Potency,[5],inactive
same,Potency,[8],inactive
Nc1c(Cl)c(Cl)c(Cl)c(Cl)c1Cl,Potency,[1],inactive
same,Potency,[2],inactive
same,Potency,[3],inactive
same,Potency,[4],inactive
same,Potency,[6],inactive
same,Potency,[5],inactive
CCC[CH2][Sn]([CH2]CCC)([CH2]CCC)[CH2]CCC,Potency,[1],27.3 µM (active)
same,Potency,[2],inactive
same,Potency,[3],15.4 µM (active)
same,Potency,[4],24.3 µM (active)
same,Potency,[7],inactive
same,Potency,[5],17.2 µM (active)
same,Potency,[9],inactive
CN1C2CCC(C)(C)C1CC(OC(=O)C(O)(c1cccs1)c1cccs1)C2 (configuration not stated),Potency,[1],inactive
same,Potency,[2],inactive
same,Potency,[3],inactive
same,Potency,[4],inactive
same,Potency,[6],inactive
same,Potency,[7],inactive
same,Potency,[5],inactive
same,Potency,[8],inactive
CC(C)N(C(=O)SC/C(Cl)=C/Cl)C(C)C,Potency,[1],inactive
same,Potency,[2],inactive
same,Potency,[3],inactive
same,Potency,[4],inactive
same,Potency,[6],inactive
same,Potency,[7],inactive
same,Potency,[5],inactive
same,Potency,[8],17.3 µM (active)
CC(=O)C(Cl)C(=O)N(C)C (configuration not stated),Potency,[1],inactive
same,Potency,[2],inactive
same,Potency,[3],inactive
same,Potency,[4],inactive
same,Potency,[7],inactive
same,Potency,[5],inactive
same,Potency,[8],inactive
Cc1cccc(Cc2cnc[nH]2)c1C,Potency,[1],inactive
same,Potency,[2],inactive
same,Potency,[3],inactive
same,Potency,[4],inactive
same,Potency,[6],inactive
same,Potency,[7],inactive
same,Potency,[5],inactive
same,Potency,[8],inactive
C=CC(=C)C,Potency,[1],inactive
same,Potency,[2],inactive
same,Potency,[3],inactive
same,Potency,[4],inactive
same,Potency,[5],inactive
CNC(C)(C)Cc1ccccc1,Potency,[1],inactive
same,Potency,[2],inactive
same,Potency,[3],inactive
same,Potency,[4],inactive
same,Potency,[6],inactive
same,Potency,[5],inactive
same,Potency,[8],inactive
[O]=[Cr][O][Cr]=[O],Potency,[1],inactive
same,Potency,[2],inactive
same,Potency,[3],inactive
same,Potency,[4],inactive
same,Potency,[7],inactive
same,Potency,[5],inactive
ClC1=C(Cl)[C@]2(Cl)[C@H]3[C@H]([C@@H]4C=C[C@H]3C4)[C@@]1(Cl)C2(Cl)Cl,Potency,[1],inactive
same,Potency,[2],inactive
same,Potency,[3],inactive
same,Potency,[4],inactive
same,Potency,[7],13.7 µM (active)
same,Potency,[5],inactive
CSC(=O)c1c(C(F)F)nc(C(F)(F)F)c(C(=O)SC)c1CC(C)C,Potency,[1],inactive
same,Potency,[2],inactive
same,Potency,[3],inactive
same,Potency,[4],inactive
same,Potency,[6],inactive
same,Potency,[5],inactive
CCOC(=O)CCN(SN(C)C(=O)Oc1cccc2c1OC(C)(C)C2)C(C)C,Potency,[1],inactive
same,Potency,[2],inactive
same,Potency,[3],inactive
same,Potency,[4],inactive
same,Potency,[6],inactive
same,Potency,[7],27.3 µM (active)
same,Potency,[9],30.6 µM (active)
same,Potency,[10],inactive
same,Potency,[8],inactive
NC(=O)C(Cl)Cl,Potency,[1],inactive
same,Potency,[2],inactive
same,Potency,[3],inactive
same,Potency,[4],inactive
same,Potency,[5],inactive
C=CC(=O)[O][Sn]([CH2]CCC)([CH2]CCC)[CH2]CCC,Potency,[1],3.06 µM (active)
same,Potency,[2],35.6 µM (active)
same,Potency,[3],1.22 µM (active)
same,Potency,[4],1.93 µM (active)
same,Potency,[7],inactive
same,Potency,[5],1.72 µM (active)
same,Potency,[9],13.7 µM (active)
same,Potency,[10],inactive
CCN(CC)C(=O)N[C@@H]1C=C2c3cccc4[nH]cc(c34)C[C@@H]2N(C)C1,Potency,[1],inactive
same,Potency,[2],inactive
same,Potency,[3],inactive
same,Potency,[4],inactive
same,Potency,[6],inactive
same,Potency,[5],inactive
same,Potency,[8],inactive

# Reference: PubChem BioAssay (Tox21)
